# Laboratory results reported in article PMC7862700, “An all-to-all approach to the identification of sequence-specific readers for epigenetic DNA modifications on cytosine”.
# How the values were obtained:
# Assay in all cases: DAPPL (digital affinity profiling via proximity ligation, sequencing); 10 mM Tris-HCl pH 7.5, 50 mM NaCl, 1 mM DTT, 4% glycerol, room temperature, 30 min; GST-TFs on glutathione beads, 16-mer random dsDNA library, 0.1% formaldehyde crosslink after washing; high values mean tight binding
# FEV = biological target: T1, FEV (Homo sapiens, UniProt Q99581 1-238); details: protein: recombinant; tags: N-terminal GST; dsDNA, one strand shown
# T1 sequence: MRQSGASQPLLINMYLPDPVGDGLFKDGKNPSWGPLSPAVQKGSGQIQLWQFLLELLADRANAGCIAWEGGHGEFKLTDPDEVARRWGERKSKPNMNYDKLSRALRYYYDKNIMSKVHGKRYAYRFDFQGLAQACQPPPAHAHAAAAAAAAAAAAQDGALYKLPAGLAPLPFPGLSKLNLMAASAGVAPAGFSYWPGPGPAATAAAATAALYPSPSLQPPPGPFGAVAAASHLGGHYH
# Outline: (§1)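 After expression in yeast as GST fusions, human transcription factors were bound to glutathione beads, DNA-barcoded and mixed with a tag-only sample. The pools were incubated with 200 nmole of a 16-mer random double-stranded DNA library in Tris/NaCl/DTT/glycerol buffer (30 min, room temperature), washed and crosslinked with 0.1% formaldehyde. Proximity ligation with BsaI/T4 ligase ran for 1 h at 37 °C, before PCR amplification and sequencing on an Illumina NextSeq500. Binding signal is a hexamer's read frequency for a factor divided by its frequency for the tag-only sample.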
# ETV5 = ETV5 (Homo sapiens, UniProt P41161 1-510); details: protein: recombinant; tags: N-terminal GST; dsDNA, one strand shown
# Outline: as §1
# HSF1 = HSF1 (Homo sapiens, UniProt Q00613 1-529); details: protein: recombinant; tags: N-terminal GST; chain copies: 3; dsDNA, one strand shown
# Outline: as §1
# SPIC = biological target: T2, SPIC (Homo sapiens, UniProt Q8N5J4 1-248); details: protein: recombinant; tags: N-terminal GST; dsDNA, one strand shown
# T2 sequence: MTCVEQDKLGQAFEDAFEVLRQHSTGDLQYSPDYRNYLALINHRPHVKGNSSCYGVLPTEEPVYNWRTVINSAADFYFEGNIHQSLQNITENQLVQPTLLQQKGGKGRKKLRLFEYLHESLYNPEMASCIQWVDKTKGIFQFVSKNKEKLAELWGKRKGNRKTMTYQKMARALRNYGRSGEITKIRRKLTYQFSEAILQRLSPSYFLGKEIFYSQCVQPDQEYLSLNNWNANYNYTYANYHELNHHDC
# Outline: as §1
# ELF4 = ELF4 (Homo sapiens, UniProt Q99607 1-663); details: protein: recombinant; tags: N-terminal GST; dsDNA, one strand shown
# Outline: as §1
# ELK4 = biological target: T3, ELK4 (Homo sapiens, UniProt P28324-2 1-405); details: protein: recombinant; tags: N-terminal GST; dsDNA, one strand shown
# T3 sequence: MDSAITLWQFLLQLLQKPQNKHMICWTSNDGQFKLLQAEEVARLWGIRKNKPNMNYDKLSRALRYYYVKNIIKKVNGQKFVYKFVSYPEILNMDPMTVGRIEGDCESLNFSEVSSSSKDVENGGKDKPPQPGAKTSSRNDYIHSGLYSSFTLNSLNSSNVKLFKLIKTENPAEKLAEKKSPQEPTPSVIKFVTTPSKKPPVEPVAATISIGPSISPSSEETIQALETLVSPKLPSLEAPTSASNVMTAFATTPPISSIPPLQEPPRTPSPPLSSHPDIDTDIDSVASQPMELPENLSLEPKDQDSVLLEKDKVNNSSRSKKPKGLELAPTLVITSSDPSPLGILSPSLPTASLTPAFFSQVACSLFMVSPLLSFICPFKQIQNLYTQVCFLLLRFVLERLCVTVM
# Outline: as §1
# ETV2 = biological target: T4, ETV2 (Homo sapiens, UniProt O00321 1-342); details: protein: recombinant; tags: N-terminal GST; dsDNA, one strand shown
# T4 sequence: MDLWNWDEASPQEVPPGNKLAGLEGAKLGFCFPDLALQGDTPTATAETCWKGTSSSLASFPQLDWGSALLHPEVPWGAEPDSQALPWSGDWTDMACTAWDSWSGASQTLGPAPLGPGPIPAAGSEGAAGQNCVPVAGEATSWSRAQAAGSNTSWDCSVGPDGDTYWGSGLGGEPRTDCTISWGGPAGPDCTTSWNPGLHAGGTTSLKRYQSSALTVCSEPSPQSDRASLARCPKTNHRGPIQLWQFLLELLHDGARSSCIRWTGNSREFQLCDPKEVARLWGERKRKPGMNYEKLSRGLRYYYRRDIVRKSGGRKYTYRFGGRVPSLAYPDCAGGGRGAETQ
# Outline: as §1
# ELF3 = biological target: T5, ELF3 (Homo sapiens, UniProt P78545 1-371); details: protein: recombinant; tags: N-terminal GST; dsDNA, one strand shown
# T5 sequence: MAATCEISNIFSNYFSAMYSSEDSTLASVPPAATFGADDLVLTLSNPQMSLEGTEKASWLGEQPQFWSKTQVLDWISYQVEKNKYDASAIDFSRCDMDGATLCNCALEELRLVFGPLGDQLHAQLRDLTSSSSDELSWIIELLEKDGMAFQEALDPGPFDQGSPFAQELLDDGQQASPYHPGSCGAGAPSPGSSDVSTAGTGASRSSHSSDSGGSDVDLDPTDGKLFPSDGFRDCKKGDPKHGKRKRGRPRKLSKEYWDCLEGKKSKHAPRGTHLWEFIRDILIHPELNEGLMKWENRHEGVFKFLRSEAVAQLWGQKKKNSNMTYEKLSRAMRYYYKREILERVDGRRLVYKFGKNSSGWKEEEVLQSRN
# Outline: as §1
# CRX = CRX (Homo sapiens, UniProt O43186 1-299); details: protein: recombinant; tags: N-terminal GST; dsDNA, one strand shown
# Outline: as §1
# ETV1 = ETV1 (Homo sapiens, UniProt P50549 1-477); details: protein: recombinant; tags: N-terminal GST; dsDNA, one strand shown
# Outline: as §1
# ERF = biological target: T6, ERF (Homo sapiens, UniProt P50548 1-548); details: protein: recombinant; tags: N-terminal GST; dsDNA, one strand shown
# T6 sequence: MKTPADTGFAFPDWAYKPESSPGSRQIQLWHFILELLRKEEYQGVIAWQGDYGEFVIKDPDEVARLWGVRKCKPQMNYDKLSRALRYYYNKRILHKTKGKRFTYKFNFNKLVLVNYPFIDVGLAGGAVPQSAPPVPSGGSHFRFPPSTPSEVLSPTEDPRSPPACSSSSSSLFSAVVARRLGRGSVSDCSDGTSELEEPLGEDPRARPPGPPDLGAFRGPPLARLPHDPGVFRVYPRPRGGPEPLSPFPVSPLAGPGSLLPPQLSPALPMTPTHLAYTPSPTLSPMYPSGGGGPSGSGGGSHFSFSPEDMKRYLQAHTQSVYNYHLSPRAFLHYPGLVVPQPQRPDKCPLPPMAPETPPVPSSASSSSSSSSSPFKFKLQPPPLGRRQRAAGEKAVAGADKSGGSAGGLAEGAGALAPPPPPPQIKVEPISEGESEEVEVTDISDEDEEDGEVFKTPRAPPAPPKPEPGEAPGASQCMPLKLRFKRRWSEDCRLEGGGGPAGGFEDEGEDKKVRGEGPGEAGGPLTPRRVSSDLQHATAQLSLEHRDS
# Outline: as §1
# ETV3L = biological target: T7, ETV3L (Homo sapiens, UniProt Q6ZN32 1-361); details: protein: recombinant; tags: N-terminal GST; dsDNA, one strand shown
# T7 sequence: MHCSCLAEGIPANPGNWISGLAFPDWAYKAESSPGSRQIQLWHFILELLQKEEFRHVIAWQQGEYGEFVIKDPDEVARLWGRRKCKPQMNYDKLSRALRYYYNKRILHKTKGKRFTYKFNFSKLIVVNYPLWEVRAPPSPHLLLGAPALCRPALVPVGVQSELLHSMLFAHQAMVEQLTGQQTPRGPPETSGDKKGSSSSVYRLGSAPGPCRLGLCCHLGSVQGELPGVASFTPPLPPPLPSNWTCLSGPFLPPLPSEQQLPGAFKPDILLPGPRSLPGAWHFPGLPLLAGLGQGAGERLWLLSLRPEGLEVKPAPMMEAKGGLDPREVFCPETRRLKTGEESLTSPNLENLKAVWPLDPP
# Outline: as §1
# ETS2 = biological target: T8, ETS2 (Homo sapiens, UniProt P15036 1-469); details: protein: recombinant; tags: N-terminal GST; dsDNA, one strand shown
# T8 sequence: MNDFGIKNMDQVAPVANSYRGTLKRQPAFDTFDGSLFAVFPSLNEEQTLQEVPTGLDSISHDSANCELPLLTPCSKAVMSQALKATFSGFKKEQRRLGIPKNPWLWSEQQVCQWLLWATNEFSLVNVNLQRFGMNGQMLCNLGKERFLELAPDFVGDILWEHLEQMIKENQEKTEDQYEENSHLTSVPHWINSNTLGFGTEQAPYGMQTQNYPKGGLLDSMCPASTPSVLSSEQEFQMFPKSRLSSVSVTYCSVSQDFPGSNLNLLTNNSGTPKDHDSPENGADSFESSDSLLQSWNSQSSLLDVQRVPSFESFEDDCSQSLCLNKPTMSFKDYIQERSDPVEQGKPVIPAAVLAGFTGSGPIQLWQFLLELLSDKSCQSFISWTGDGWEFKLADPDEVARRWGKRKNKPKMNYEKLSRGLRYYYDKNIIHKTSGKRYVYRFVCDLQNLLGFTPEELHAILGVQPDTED
# Outline: as §1
# SPDEF = biological target: T9, SPDEF (Homo sapiens, UniProt O95238 1-335); details: protein: recombinant; tags: N-terminal GST; dsDNA, one strand shown
# T9 sequence: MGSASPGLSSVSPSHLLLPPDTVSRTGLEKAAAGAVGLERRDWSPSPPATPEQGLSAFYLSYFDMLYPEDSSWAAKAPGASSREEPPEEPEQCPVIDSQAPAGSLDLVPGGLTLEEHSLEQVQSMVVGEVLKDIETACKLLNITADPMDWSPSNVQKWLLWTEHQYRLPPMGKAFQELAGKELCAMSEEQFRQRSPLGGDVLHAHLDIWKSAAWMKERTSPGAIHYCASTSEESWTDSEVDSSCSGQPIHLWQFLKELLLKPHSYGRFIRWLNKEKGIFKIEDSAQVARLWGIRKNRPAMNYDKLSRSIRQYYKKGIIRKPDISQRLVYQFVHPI
# Outline: as §1
# ETV7 = biological target: T10, ETV7 (Homo sapiens, UniProt Q9Y603 1-341); details: protein: recombinant; tags: N-terminal GST; dsDNA, one strand shown
# T10 sequence: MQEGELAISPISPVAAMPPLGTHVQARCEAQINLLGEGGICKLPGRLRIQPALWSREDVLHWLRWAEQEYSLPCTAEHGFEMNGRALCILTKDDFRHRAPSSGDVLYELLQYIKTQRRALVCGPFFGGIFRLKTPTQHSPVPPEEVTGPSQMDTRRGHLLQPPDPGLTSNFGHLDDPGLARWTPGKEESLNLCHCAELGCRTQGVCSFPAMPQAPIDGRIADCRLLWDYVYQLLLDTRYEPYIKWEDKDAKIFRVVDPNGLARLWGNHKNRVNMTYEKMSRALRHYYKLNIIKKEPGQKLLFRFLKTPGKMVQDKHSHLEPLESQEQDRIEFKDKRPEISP
# Outline: as §1
# ELF5 = biological target: T11, ELF5 (Homo sapiens, UniProt Q9UKW6-2 1-255); details: protein: recombinant; tags: N-terminal GST; dsDNA, one strand shown
# T11 sequence: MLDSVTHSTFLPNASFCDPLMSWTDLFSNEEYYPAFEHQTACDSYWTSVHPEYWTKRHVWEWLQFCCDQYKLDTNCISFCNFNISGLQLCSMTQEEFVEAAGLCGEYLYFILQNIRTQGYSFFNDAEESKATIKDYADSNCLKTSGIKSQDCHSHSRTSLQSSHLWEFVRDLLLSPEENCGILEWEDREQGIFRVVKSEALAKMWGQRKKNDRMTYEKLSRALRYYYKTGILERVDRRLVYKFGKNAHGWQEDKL
# Outline: as §1
# ETV3 = biological target: T12, ETV3 (Homo sapiens, UniProt P41162-2 1-143); details: protein: recombinant; tags: N-terminal GST; dsDNA, one strand shown
# T12 sequence: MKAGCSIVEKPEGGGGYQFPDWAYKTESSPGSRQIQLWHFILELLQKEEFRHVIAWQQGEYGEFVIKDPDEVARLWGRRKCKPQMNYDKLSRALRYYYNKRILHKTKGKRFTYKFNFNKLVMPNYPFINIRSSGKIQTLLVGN
# Outline: as §1
# ETV6 = ETV6 (Homo sapiens, UniProt P41212 1-452); details: protein: recombinant; tags: N-terminal GST; dsDNA, one strand shown
# Outline: as §1
# ETV6, sequence (P41212 whole entry): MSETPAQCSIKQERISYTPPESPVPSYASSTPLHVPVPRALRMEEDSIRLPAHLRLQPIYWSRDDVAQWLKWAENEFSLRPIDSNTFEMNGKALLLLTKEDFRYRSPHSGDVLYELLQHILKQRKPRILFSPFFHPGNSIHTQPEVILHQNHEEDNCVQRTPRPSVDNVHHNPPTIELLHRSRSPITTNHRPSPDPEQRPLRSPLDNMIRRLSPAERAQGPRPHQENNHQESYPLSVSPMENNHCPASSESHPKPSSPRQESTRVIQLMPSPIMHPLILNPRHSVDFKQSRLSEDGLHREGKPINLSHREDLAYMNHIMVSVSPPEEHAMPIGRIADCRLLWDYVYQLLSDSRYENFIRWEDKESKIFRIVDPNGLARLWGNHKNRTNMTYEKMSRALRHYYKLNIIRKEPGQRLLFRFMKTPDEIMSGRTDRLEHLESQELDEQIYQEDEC
# HSF1, sequence (Q00613 whole entry): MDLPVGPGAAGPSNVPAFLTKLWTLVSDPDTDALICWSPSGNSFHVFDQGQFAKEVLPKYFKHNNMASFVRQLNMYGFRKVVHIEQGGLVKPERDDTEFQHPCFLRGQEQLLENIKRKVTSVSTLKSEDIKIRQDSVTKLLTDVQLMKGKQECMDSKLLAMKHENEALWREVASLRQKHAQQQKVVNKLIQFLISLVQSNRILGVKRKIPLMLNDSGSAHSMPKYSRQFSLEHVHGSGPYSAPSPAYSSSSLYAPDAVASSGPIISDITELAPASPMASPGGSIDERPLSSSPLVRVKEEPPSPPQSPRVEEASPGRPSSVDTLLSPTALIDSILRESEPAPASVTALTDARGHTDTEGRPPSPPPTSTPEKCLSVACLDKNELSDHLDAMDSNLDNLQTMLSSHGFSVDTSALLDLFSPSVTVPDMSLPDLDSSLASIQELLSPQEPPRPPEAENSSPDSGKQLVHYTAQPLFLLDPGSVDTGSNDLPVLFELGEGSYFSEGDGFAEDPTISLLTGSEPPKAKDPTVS
# ETV5, sequence (P41161 whole entry): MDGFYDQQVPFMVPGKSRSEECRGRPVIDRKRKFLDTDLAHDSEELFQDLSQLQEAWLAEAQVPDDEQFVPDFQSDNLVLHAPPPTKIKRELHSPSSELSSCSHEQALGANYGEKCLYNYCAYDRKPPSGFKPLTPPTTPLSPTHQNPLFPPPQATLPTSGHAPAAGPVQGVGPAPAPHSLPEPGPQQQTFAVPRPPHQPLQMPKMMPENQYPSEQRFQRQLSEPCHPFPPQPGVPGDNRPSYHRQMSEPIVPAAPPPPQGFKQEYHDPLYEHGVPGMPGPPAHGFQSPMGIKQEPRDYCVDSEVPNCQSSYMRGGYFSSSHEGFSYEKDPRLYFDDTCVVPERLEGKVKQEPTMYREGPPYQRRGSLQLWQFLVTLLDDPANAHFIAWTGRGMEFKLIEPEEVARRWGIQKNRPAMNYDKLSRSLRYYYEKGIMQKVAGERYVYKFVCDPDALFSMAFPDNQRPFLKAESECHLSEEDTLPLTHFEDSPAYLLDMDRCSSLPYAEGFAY
# ETV1, sequence (P50549 whole entry): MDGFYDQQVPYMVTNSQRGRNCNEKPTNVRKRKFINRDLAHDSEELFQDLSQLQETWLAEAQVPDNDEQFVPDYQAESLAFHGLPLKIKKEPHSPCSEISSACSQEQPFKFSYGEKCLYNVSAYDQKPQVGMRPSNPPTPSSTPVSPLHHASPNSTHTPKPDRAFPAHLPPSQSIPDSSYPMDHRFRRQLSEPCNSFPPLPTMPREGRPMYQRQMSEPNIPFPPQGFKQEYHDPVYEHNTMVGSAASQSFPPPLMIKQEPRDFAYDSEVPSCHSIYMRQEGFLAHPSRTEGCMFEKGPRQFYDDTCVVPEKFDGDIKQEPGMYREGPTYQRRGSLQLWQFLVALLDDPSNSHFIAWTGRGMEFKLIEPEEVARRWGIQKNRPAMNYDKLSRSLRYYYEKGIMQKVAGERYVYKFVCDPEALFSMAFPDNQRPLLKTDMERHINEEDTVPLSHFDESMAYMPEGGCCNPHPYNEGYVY
# ELF4, sequence (Q99607 whole entry): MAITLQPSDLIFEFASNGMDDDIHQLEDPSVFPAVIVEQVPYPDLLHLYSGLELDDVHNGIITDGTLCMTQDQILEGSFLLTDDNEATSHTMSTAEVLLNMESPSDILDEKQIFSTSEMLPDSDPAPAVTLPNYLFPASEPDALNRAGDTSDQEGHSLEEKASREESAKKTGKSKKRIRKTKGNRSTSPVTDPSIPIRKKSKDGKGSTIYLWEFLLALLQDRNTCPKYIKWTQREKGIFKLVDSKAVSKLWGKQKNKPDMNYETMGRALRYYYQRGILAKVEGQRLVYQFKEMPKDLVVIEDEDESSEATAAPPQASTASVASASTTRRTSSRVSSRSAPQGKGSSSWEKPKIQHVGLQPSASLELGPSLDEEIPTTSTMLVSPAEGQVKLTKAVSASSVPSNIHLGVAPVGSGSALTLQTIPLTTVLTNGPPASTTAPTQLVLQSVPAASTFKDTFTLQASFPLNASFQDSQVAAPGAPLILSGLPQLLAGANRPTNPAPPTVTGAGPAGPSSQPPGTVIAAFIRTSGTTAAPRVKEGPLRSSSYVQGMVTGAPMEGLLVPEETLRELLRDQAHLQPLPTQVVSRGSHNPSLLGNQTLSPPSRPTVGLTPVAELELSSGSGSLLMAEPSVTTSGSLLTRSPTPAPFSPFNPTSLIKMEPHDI
# CRX, sequence (O43186 whole entry): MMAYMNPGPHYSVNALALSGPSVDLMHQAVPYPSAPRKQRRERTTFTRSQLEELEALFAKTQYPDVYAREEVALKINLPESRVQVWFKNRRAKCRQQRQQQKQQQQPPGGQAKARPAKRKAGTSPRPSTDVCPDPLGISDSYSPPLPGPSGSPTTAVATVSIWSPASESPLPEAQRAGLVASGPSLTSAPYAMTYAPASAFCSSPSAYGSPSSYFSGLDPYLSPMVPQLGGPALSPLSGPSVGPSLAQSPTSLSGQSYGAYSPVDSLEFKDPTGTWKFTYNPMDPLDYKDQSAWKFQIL
sequence,measurement,setting,value
CTCCTT,binding signal,FEV,"1.75 fold enrichment (6-mer frequency, TF over GST control)"
same,binding signal,ETV5,"1.62 fold enrichment (6-mer frequency, TF over GST control)"
same,binding signal,HSF1,"1.61 fold enrichment (6-mer frequency, TF over GST control)"
same,binding signal,SPIC,"1.86 fold enrichment (6-mer frequency, TF over GST control)"
same,binding signal,ELF4,"1.8 fold enrichment (6-mer frequency, TF over GST control)"
same,binding signal,ELK4,"1.67 fold enrichment (6-mer frequency, TF over GST control)"
same,binding signal,ETV2,"1.7 fold enrichment (6-mer frequency, TF over GST control)"
same,binding signal,ELF3,"1.96 fold enrichment (6-mer frequency, TF over GST control)"
same,binding signal,CRX,"1.57 fold enrichment (6-mer frequency, TF over GST control)"
same,binding signal,ETV1,"1.69 fold enrichment (6-mer frequency, TF over GST control)"
same,binding signal,ERF,"1.86 fold enrichment (6-mer frequency, TF over GST control)"
same,binding signal,ETV3L,"1.76 fold enrichment (6-mer frequency, TF over GST control)"
same,binding signal,ETS2,"1.76 fold enrichment (6-mer frequency, TF over GST control)"
same,binding signal,SPDEF,"1.64 fold enrichment (6-mer frequency, TF over GST control)"
same,binding signal,ETV7,"1.75 fold enrichment (6-mer frequency, TF over GST control)"
same,binding signal,ELF5,"1.89 fold enrichment (6-mer frequency, TF over GST control)"
same,binding signal,ETV3,"1.95 fold enrichment (6-mer frequency, TF over GST control)"
same,binding signal,ETV6,"1.76 fold enrichment (6-mer frequency, TF over GST control)"
